Measurements as given in article PMC7862700, “An all-to-all approach to the identification of sequence-specific readers for epigenetic DNA modifications on cytosine”.

How the values were obtained:
Test in all cases: DAPPL (digital affinity profiling via proximity ligation, sequencing); 10 mM Tris-HCl pH 7.5, 50 mM NaCl, 1 mM DTT, 4% glycerol, room temperature, 30 min; GST-TFs on glutathione beads, 16-mer random dsDNA library, 0.1% formaldehyde crosslink after washing; high values mean tight binding
Details in all cases: protein: recombinant; tags: N-terminal GST; dsDNA, one strand shown
ETV1 = ETV1 (Homo sapiens, UniProt P50549 1-477)
Method in brief: (§1)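 Binding signal is each hexamer's read frequency for a factor divided by its frequency in the tag-only sample. The factors were GST-fused human transcription factors from yeast, captured on glutathione beads, DNA-barcoded and pooled with that sample. Pools were incubated with 200 nmole of a random double-stranded 16-mer DNA library in Tris/NaCl/DTT/glycerol buffer at room temperature for 30 min, then washed, crosslinked with 0.1% formaldehyde, proximity-ligated with BsaI/T4 ligase (1 h, 37 °C), PCR-amplified and sequenced on an Illumina NextSeq500.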

ERF = molecular target: T1, ERF (Homo sapiens, UniProt P50548 1-548)
T1 sequence: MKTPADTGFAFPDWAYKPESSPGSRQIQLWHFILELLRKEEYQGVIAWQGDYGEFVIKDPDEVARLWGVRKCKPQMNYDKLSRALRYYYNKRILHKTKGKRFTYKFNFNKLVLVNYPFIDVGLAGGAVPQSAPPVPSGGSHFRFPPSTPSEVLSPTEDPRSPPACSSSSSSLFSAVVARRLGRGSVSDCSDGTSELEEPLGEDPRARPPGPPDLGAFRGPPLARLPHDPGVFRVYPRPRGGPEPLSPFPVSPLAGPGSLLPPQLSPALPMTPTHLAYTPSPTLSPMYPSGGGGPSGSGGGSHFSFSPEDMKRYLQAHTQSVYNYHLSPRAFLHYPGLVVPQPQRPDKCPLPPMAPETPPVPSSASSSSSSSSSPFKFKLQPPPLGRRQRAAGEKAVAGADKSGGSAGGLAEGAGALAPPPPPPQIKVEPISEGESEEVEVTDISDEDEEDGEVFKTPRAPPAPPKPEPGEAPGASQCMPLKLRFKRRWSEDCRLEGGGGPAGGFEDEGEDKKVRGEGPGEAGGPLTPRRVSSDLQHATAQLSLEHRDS
Method in brief: as §1

ETV3L = molecular target: T2, ETV3L (Homo sapiens, UniProt Q6ZN32 1-361)
T2 sequence: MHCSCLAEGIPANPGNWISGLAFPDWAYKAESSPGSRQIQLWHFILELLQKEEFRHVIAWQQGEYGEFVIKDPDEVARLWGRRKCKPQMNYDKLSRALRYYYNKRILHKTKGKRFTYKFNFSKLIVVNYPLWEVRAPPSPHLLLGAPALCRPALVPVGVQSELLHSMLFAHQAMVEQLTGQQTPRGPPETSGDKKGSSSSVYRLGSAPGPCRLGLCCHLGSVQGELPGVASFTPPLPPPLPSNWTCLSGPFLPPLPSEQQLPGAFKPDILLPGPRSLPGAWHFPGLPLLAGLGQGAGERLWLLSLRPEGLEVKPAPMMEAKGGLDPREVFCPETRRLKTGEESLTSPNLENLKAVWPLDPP
Method in brief: as §1

ETS2 = molecular target: T3, ETS2 (Homo sapiens, UniProt P15036 1-469)
T3 sequence: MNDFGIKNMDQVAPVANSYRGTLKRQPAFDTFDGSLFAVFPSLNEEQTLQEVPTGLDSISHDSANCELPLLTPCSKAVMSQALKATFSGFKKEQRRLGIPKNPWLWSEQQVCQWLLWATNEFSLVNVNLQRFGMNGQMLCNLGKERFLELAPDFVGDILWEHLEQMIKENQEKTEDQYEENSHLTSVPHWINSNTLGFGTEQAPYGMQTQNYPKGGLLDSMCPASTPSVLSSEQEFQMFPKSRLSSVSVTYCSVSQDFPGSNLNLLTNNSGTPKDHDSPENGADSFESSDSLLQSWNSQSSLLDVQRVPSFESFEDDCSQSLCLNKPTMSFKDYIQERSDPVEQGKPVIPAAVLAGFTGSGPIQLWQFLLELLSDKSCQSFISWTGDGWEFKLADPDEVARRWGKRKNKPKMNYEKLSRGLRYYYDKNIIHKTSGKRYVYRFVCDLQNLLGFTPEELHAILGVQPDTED
Method in brief: as §1

SPDEF = molecular target: T4, SPDEF (Homo sapiens, UniProt O95238 1-335)
T4 sequence: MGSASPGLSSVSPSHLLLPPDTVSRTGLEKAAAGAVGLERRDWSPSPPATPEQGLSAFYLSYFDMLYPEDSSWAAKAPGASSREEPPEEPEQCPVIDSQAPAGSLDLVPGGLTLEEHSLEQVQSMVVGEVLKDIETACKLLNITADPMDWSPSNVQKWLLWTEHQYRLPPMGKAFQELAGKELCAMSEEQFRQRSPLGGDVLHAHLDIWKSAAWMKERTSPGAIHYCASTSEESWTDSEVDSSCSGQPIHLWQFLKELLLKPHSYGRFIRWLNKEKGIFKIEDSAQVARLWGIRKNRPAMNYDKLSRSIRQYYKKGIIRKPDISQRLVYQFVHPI
Method in brief: as §1

ETV7 = molecular target: T5, ETV7 (Homo sapiens, UniProt Q9Y603 1-341)
T5 sequence: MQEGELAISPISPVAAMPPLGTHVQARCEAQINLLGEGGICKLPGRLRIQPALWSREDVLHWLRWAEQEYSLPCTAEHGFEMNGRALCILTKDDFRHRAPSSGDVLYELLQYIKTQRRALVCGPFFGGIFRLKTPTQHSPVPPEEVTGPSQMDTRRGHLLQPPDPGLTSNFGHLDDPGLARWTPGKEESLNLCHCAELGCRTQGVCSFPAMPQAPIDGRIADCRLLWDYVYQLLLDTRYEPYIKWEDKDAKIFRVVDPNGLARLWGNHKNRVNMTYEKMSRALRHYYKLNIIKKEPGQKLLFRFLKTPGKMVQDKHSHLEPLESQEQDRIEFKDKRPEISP
Method in brief: as §1

ELF5 = molecular target: T6, ELF5 (Homo sapiens, UniProt Q9UKW6-2 1-255)
T6 sequence: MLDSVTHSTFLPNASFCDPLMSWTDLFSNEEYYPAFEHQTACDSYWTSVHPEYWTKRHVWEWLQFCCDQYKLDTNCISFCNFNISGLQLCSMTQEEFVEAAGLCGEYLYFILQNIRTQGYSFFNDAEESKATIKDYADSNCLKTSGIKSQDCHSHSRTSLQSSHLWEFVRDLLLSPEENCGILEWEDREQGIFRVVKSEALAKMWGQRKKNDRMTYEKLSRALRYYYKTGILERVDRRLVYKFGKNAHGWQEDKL
Method in brief: as §1

ETV3 = molecular target: T7, ETV3 (Homo sapiens, UniProt P41162-2 1-143)
T7 sequence: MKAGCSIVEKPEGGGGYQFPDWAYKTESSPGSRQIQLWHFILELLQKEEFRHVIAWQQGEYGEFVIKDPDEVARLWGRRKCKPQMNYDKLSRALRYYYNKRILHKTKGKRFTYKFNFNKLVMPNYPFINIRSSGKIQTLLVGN
Method in brief: as §1

ETV6 = ETV6 (Homo sapiens, UniProt P41212 1-452)
Method in brief: as §1

Chain of ETV6 (P41212 whole entry): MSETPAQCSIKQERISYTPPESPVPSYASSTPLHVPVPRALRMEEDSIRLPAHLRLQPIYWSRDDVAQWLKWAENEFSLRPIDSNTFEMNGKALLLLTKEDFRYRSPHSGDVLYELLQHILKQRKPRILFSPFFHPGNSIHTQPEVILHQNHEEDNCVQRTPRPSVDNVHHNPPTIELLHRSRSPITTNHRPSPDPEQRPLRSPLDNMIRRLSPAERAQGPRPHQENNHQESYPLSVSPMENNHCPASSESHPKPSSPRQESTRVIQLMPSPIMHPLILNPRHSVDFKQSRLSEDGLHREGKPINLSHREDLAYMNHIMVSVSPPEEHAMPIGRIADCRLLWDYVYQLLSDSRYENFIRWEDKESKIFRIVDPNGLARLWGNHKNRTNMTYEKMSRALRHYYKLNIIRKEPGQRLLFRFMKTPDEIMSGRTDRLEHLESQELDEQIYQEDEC
Chain of ETV1 (P50549 whole entry, the tested form may be a part): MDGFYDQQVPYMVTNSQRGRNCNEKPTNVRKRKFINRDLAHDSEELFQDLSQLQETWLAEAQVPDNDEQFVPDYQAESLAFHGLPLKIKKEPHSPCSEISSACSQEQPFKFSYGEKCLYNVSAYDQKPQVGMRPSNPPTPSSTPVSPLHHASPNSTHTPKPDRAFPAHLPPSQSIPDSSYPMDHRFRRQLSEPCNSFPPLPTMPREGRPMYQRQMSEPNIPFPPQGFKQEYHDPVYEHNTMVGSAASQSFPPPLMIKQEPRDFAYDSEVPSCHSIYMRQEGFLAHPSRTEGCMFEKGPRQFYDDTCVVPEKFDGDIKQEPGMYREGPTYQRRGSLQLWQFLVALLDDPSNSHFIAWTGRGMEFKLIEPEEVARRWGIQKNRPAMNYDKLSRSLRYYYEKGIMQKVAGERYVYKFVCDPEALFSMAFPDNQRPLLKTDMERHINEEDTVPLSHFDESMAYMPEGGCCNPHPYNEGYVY

Question: Which results are given for AATACG?
Answer: binding signal (ETV1): 1.28 fold enrichment (6-mer frequency, TF over GST control); binding signal (ERF): 1.23 fold enrichment (6-mer frequency, TF over GST control); binding signal (ETV3L): 1.23 fold enrichment (6-mer frequency, TF over GST control); binding signal (ETS2): 1.28 fold enrichment (6-mer frequency, TF over GST control); binding signal (SPDEF): 1.24 fold enrichment (6-mer frequency, TF over GST control); binding signal (ETV7): 1.12 fold enrichment (6-mer frequency, TF over GST control); binding signal (ELF5): 1.27 fold enrichment (6-mer frequency, TF over GST control); binding signal (ETV3): 1.19 fold enrichment (6-mer frequency, TF over GST control); binding signal (ETV6): 1.26 fold enrichment (6-mer frequency, TF over GST control)
